# Screens as filed in PubChem BioAssay.
# Fam108B inh = mouse Fam108B serine hydrolase inhibitors, primary screen, counter-screen for RBBP9 inhibitor project, biochemical, fluorescence polarization; 0.33% of 300,000 active; inhibition, % at 9.51 µM; AID 1947, 2009; recombinant Fam108B, FP-Rh probe fluorescence polarization;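 active = inhibition above the screen mean inhibition plus 3 SD, computed separately per campaign, cut at about 18% in these data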;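 also: inhibitors lower polarization as less probe binds the enzyme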
# PAFAH1B3 inh = PAFAH1B3 enzyme inhibitors, primary screen, biochemical, fluorescence polarization, human | recombinant PAFAH1B3, FP-rhodamine probe | inhibition, % at 3.39 µM | 0.28% of 340,000 active | AID 492972, 2010;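 active = inhibition above the screen-wide average of all tested compounds plus 3 SD, cut at about 25% in these data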;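 also: 0% = enzyme with DMSO only and 100% = wells lacking PAFAH1B3 protein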
# PAFAH1B2 inh = PAFAH1B2 enzyme inhibitors, primary screen, biochemical, fluorescence polarization, human; Platelet-activating factor acetylhydrolase IB subunit alpha2 (Homo sapiens), P68402; recombinant PAFAH1B2, FP-rhodamine activity probe; inhibition, % at 3.39 µM; 1.2% of 340,000 active;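 active = inhibition above the mean of all tested compounds plus 3 SD, cut at about 24% in these data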;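 also: 0% = enzyme with DMSO and 100% = wells lacking PAFAH1B2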
# pPAFAH inh = pPAFAH enzyme inhibitors, primary screen, biochemical, fluorescence polarization, human | inhibition, % at 3.39 µM | 1.5% of 330,000 active | recombinant pPAFAH, FP-rhodamine probe fluorescence polarization | AID 463082, 2010 | Platelet-activating factor acetylhydrolase (Homo sapiens), Q13093;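 active = inhibition above the mean inhibition across the screen plus 3 SD, cut at about 25% in these data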;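 also: inhibitors block binding of the rhodamine activity-based probe so polarization drops; 0% = enzyme with DMSO and 100% = wells lacking pPAFAH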
# PME-1 inh = PME-1 inhibitors via competitive probe labeling, primary screen, biochemical, fluorescence polarization, FP-Rh probe, HTS; Protein phosphatase methylesterase 1 (Homo sapiens), Q9Y570; recombinant PME-1; inhibition, % at 5.9 µM; 0.53% of 320,000 active;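 active = inhibition above the campaign mean of all compounds plus 3 SD, cut at about 26% in these data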;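 also: competitive labeling of PME-1 active site by serine hydrolase directed probe; 0% = PME-1 with DMSO and 100% = wells lacking PME-1 enzyme; inhibitors block probe labeling so polarization falls and inhibition rises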
# Target sequence (Q9Y570 whole entry, looked up): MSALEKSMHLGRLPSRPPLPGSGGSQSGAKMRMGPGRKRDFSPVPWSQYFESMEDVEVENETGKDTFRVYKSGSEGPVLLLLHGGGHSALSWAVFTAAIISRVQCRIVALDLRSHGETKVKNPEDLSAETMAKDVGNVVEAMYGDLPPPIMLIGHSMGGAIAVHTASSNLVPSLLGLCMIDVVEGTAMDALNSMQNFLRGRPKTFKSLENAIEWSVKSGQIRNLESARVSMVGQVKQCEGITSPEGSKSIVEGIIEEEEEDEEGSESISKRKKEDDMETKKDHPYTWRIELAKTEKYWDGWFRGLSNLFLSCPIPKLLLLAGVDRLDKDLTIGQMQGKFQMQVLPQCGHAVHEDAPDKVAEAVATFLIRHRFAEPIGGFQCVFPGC
# PAFAH2 inh = PAFAH2 enzyme inhibitors, primary screen, biochemical, fluorescence polarization, human. Platelet-activating factor acetylhydrolase 2, cytoplasmic (Homo sapiens), Q99487. recombinant PAFAH2, FP-rhodamine activity probe. inhibition, % at 3.39 µM. 0.99% of 340,000 active. AID 492956, 2010;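 active = inhibition above the mean over all tested compounds plus 3 SD, cut at about 30% in these data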;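 also: inhibitors block probe labeling of enzyme so polarization drops; 0% = enzyme with DMSO and 100% = wells lacking PAFAH2 protein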
# * hit, by the source's call; nt = no result given. This is a sample that favours compounds with a hit; in the whole collection about 2.9% have one here.
SMILES,Fam108B inh,PAFAH1B3 inh,PAFAH1B2 inh,pPAFAH inh,PME-1 inh,PAFAH2 inh
CCN(Cc1ccccc1)c1ccc(/C=N/NC(=O)c2cccc(S(=O)(=O)N3CCOCC3)c2)cc1,9,3,13,28*,3,-7
O=C(CCc1ccc(O)cc1)c1c(O)cc(O)cc1O,6,0,31*,5,5,-11
O=C(COC(=O)c1c[nH]c2ccccc12)Nc1cccc(F)c1,nt,9,-1,25*,-9,81*
COc1ccccc1/C=N/NC(=O)c1cccc(OC(F)(F)C(F)F)c1,-4,0,-1,2,-10,-4
Cc1nn(CCOc2cccc(Cl)c2)c(C)c1[N+](=O)[O-],1,2,2,-1,1,0
CCOc1ccccc1N1CCN(C(=O)c2ccc(S(=O)(=O)Nc3ccccc3)cc2)CC1,nt,12,-1,27*,11,-6
O=C1C(O)=C(O)C(=O)c2ccccc21,12,30*,3,10,11,15
COc1ccc(NC(=O)Nc2cccc3c2O[C@H](CN(C)C(=O)Nc2ccc(C(F)(F)F)cc2)[C@@H](C)CN([C@H](C)CO)C3=O)cc1,nt,3,68*,-2,nt,-8
COc1ccc(C2=CC3=C(Br)C(=O)C(C)(OC(=O)c4ccc(Cl)nc4)C(=O)C3=CO2)cc1 (stereo not given),6,nt,nt,28*,0,nt
O=C(O)CCn1cc(/C=C\C(=O)c2ccc(Cl)cc2)c(-c2cccc(Br)c2)n1,-12,6,46*,2,-7,6
Cc1nn(CC(=O)NNC(=O)c2cccc(Br)c2)c(C)c1[N+](=O)[O-],3,5,-1,-1,4,-3
CCN(CC)S(=O)(=O)c1cc(NC(=O)C(C)N2CCN(c3ccccn3)CC2)ccc1C (stereo not given),3,6,2,-1,29*,5
Cc1ccc(C(=O)OCC(=O)Nc2ccc3[nH]c(=O)[nH]c3c2)cc1S(=O)(=O)N1CCOCC1,-1,2,-1,2,-4,2
COc1ccc(-c2cc(-c3cc(OC)ccc3O)[nH]n2)cc1,13,22,1,7,66*,-1
CCOC(=O)CCCCC(=O)c1[nH]c(=O)[nH]c1CSc1nc(C)cc(=O)[nH]1,3,0,5,2,2,-1
Cc1ccc(S(=O)(=O)c2nnn3c2nc(N2CCC(C(N)=O)CC2)c2ccccc23)cc1,3,3,-4,-4,4,1
CC(NC(=O)Nc1ccccc1Cl)c1ccc2c(c1)OCO2 (stereo not given),7,2,3,-2,1,2
Cc1ccc(NC(=O)COC(=O)CN2C(=O)C3CCCCC3C2=O)cc1S(=O)(=O)N1CCOCC1 (stereo not given),1,2,4,0,12,7
O=C(O)CCCNc1cc(N2CCC3(CC2)OCCO3)c2noc3c2c1C(=O)c1ccccc1-3,35*,nt,nt,76*,-2,nt
Cc1cccc(Nc2nnc(SC/C(O)=C(\C#N)c3nc4ccccc4[nH]3)s2)c1C,6,9,21,28*,82*,11
O=C(NC1CCCC1)C(c1ccncc1)N(C(=O)Cc1cccs1)c1cccc(F)c1 (stereo not given),3,3,7,3,-1,1
CCOc1ccc(CCNC(=O)COC(=O)/C=C/c2ccccc2OC)cc1OCC,-1,-2,-4,9,3,11
COc1ccc(C(=O)NCc2ccccc2CN2CCCC2)cc1S(=O)(=O)Nc1ccc(C)cc1,nt,2,8,25*,1,2
O=C1C=C(c2ccc3c(c2)oc2ccccc23)C[C@@H](c2ccc(Cl)cc2)C1,nt,8,2,1,-2,1
O=C(O)c1ccc(NS(=O)(=O)c2cccc(S(=O)(=O)c3ccc(Cl)c(Cl)c3)c2)cc1,4,-2,9,11,7,73*
O=S(=O)(Nc1ccc(Cc2ccncc2)cc1)c1ccc(Cl)s1,1,4,12,13,12,5
Cc1ccc(Nc2cc(C)nn2-c2nc(C)cc(C)n2)cc1,-1,1,1,21,5,22
Nc1cccc(Nc2ccccc2)c1,3,5,5,1,-2,-2
COCCC(=O)N1CCC(n2nccc2NC(=O)c2ccccc2C)CC1,3,0,0,2,3,2
